# Screens deposited in PubChem by several laboratories.
# PostGolgi yeast: growth inhibition of a yeast mutant, post-Golgi transport screen; post-Golgi transport phenotypic cell assay; inhibition, % at 10 µM; hit rate 0.9% among 98,000; AID 739;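 further: yeast cells grown in 1536-well plates; yeast grown about 18 h at 30C before absorbance read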
# CYP2C9 act: activators of human CYP2C9; recombinant CYP2C9, luciferin-H conversion, luminescence; active compounds read high; factor 1 = untreated enzyme, 0 = blocked; AID 1024; hit rate 1.4% among 96,000; activation factor at 5 µM; P11712;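 active means activation factor of 2 or more for CYP2C9 at a 5 µM dose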;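 further: 0 = sulfaphenazole-blocked wells and 1 = vehicle-only wells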
# CYP2C19 act: activators of human cytochrome P450 2C19; P33261; recombinant CYP2C19, luciferin-H EGE luminescence; active compounds read high; 0 = fully inhibited enzyme, 1 = untreated enzyme; activation factor at 5 µM; 96,000 tested, under 10 active; AID 1025;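 active means activation factor of at least 2 at 5 µM in the primary screen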;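 further: 0 = wells with 2.5 mM tranylcypromine and 1 = vehicle-only wells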
# Target sequence (P33261 whole entry, looked up): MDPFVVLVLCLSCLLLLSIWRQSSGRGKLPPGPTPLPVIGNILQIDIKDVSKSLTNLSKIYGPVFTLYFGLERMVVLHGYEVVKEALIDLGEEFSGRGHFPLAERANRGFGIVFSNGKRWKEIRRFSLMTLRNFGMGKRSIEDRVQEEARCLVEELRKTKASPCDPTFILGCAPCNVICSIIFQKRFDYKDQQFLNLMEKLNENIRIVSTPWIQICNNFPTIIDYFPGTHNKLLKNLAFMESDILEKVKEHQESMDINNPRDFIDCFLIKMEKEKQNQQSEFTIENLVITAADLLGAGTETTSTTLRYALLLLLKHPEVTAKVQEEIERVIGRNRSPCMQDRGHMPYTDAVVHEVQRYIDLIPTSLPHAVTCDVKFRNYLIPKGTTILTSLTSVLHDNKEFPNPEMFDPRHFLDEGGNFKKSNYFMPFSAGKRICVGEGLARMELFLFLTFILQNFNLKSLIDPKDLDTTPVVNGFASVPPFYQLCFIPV
# CYP2C9 inh: human CYP2C9 inhibition. P11712. CYP2C9 Supersomes, luciferin-H conversion, luminescence. inhibition, % at 5 µM. hit rate 20% among 96,000;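 active means blocking of liver enzyme CYP2C9 beyond about 50% at 5 µM, limit read from the data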
# PostGolgi ctrl: inhibits growth of the yeast control strain; efflux-deficient yeast background strain, growth absorbance A615, 16 h; inhibition, % at 10 µM; hit rate 5% among 98,000
# CYP2C19 inh: human CYP2C19 inhibition | P33261 | CYP2C19 Supersomes, luciferin-H EGE luminescence, 30 min | inhibition, % at 5 µM | hit rate 21% among 96,000;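 active means CYP2C19 inhibition above a set limit at 5 µM in the primary screen, cut at about 50% in these data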;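 further: plate controls were negative control wells for no effect and 2.5 mM tranylcypromine positive control for full effect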
# An asterisk follows results filed as active; . = no result shown. Compounds with a hit are over-represented: about 32% of the library has one in this group of screens. Unless noted, no stated cut-off is given here; in the data, active means inhibition above about 30%; inactive means the rest.
SMILES,PostGolgi yeast,CYP2C9 act,CYP2C19 act,CYP2C9 inh,PostGolgi ctrl,CYP2C19 inh
Cn1c(=O)c2c(nc(SCCN3CCCCC3)n2Cc2ccccc2)n(C)c1=O,16.8,1,1,-2.7,1.8,-4.2
NC(=O)c1c(NC(=O)CSc2nnc(-c3ccco3)n2-c2ccccc2)sc2c1CCC2,-10.0,0.1,0.3,94.4*,7.9,69.4*
O=C(c1ccc2c(c1)OCO2)[C@@H]1[C@@H]2C(=O)N(C3CCCCC3)C(=O)[C@@H]2C2c3ccccc3C=CN21 (some centres not stated),17.0,0.2,0.4,76.3*,4.8,58.1*
Cc1cccc(-c2cc3nc(C)cc(NCCCn4ccnc4)n3n2)c1,-12.3,0,0.1,95.6*,6.9,93.0*
CC1=CC(C)(C)N(C(=O)C(C)N2C(=O)c3ccccc3C2=O)c2ccc(C)cc21 (configuration not stated),5.5,0.9,0.2,7.2,18.0,82.9*
CN(CC(=O)Nc1cccnc1)S(=O)(=O)c1ccccc1,-6.7,0.8,0.9,19.4,-0.8,14.4
CC(C)N(Cc1nc(-c2ccccc2)no1)C(=O)CN(C)S(=O)(=O)c1ccccc1,-10.2,0.3,0.2,69.1*,33.7*,79.4*
O=S(=O)(c1cccc(NC(=S)Nc2ccc(Br)cc2Cl)c1)N1CCOCC1,6.4,0.9,0.7,14.0,1.1,28.0
CS(=O)(=O)N(CC(=O)NC1CC1)c1cccc(F)c1,6.5,1,0.1,-4.7,-7.0,88.0*
COc1cccc(OCc2nc3c4cnn(-c5ccccc5)c4ncn3n2)c1,-0.5,0.7,0.5,30.0,2.4,53.2*
Cc1ccc(N(CC(=O)N2CCc3ccccc32)S(=O)(=O)c2cccs2)cc1,-4.1,0.9,1,9.3,24.1,4.9
NC1=NC(c2ccc(Br)cc2)n2c(nc3ccccc32)N1 (configuration not stated),0.7,0.6,0.1,38.2,9.4,94.2*
COc1ccc(CN2CCC(C(=O)NCCc3ccc(OC)c(OC)c3)CC2)c(OC)c1,-0.3,0.9,0.9,12.6,2.3,5.6
COc1ccc(NC(=O)N(C2CCCCC2)C2CCN(C(C)C)CC2)c(OC)c1,12.2,0.9,1,5.3,3.0,2.6
COC(=O)c1cc(NS(=O)(=O)c2ccc(OC)c(OC)c2)ccc1Cl,-11.4,0.2,0,80.4*,-2.8,100.0*
Cc1cc(NC(=O)CCC(=O)N(c2ccccc2)C(C(=O)NC2CCCCC2)c2cccs2)no1 (configuration not stated),0.8,.,.,.,12.2,.
COc1ccc2sc(NC(=O)CC(C)C)nc2c1,1.2,0.3,0.4,65.9*,14.8,57.7*
O=C1CC(N2CCN(c3ccc(S(=O)(=O)N4CCOCC4)cc3)CC2)C(=O)N1Cc1ccccc1 (configuration not stated),-0.5,0.6,0.6,39.3,2.3,38.7
COc1cc(S(=O)(=O)NC(C)C)ccc1Cl,1.4,2.5*,0.5,-153.7,5.6,53.3*
COc1ccccc1N(CCC#N)C(=O)CSc1nc(-c2ccccc2)cn1N,-0.6,0.8,0.3,21.0,7.0,74.7*
Cc1cc(C)c(S(C)(=O)=O)c(S(=O)c2ccc(Cl)cc2)n1 (configuration not stated),-1.9,0.4,1,57.6*,24.1,0.6
O=C(NCCCc1ccccc1)C1CCN(c2nnc(-n3cccc3)s2)CC1,-3.1,0.5,0.7,48.8,38.5*,34.8
CCC1CCCCN1Cc1nc2c(c(=O)n(C)c(=O)n2C)n1Cc1ccccc1 (configuration not stated),6.6,.,.,.,.,.
Cc1cc(S(=O)(=O)Nc2c(C(=O)O)[nH]c3ccccc23)ccc1F,2.2,0.2,0.1,78.6*,-3.3,91.9*
CC(OC(=O)CN(C)S(=O)(=O)c1ccc(Cl)cc1)C(=O)Nc1cccc(Cl)c1 (configuration not stated),0.6,0.8,0.6,20.4,20.0,36.9
SMILES,PostGolgi yeast,CYP2C9 act,CYP2C19 act,CYP2C9 inh,PostGolgi ctrl,CYP2C19 inh
CCCc1cc(N2CCCC(C(=O)Nc3ccc(OC)cc3OC)C2)n2ncnc2n1 (configuration not stated),-2.1,0.5,0.7,48.0,1.4,29.0
COc1cccc2cc(C(=O)C3=C(O)C(=O)N(Cc4ccco4)C3c3cccnc3)oc12 (configuration not stated),6.4,0.6,1,38.0,2.1,-0.9
Cc1cccc(OCC(=O)N/N=C\c2cc3c(cc2[N+](=O)[O-])OCO3)c1C,0.0,0.5,0.8,48.3,13.2,19.2
O=C(O)C1CCCCC1C(=O)NCCc1ccc(Cl)cc1 (configuration not stated),7.0,0.6,0.3,40.0,2.9,74.7*
CCCOC(=O)c1ccc(Oc2c(-c3ccc(O)cc3O)n[nH]c2C)cc1,1.5,0,0.1,97.5*,37.7*,87.4*
O=C(c1cccnc1)N1C2CCC1CC(O)(c1ccc(F)cc1)C2 (configuration not stated),21.6,0.9,0.5,12.2,12.7,51.5*
CC1Cc2nc(SCC(=O)N3CCN(c4ccccc4)CC3)n(CCc3ccccc3)c(=O)c2S1 (configuration not stated),-14.1,0.2,0.7,75.6*,28.0,31.1
O=c1[nH]c(=O)n(Cc2ccccc2)c2c1CCC2,0.0,1,1,4.6,2.4,3.5
N#Cc1c(SCc2ccccc2)sc(C(=O)c2ccccc2)c1N,-4.3,0.8,0.9,24.2,0.5,7.0
Cc1ccc(NS(=O)(=O)c2cccc(C(=O)N3CCOCC3)c2)cc1,5.1,0.6,0.3,39.7,14.6,72.4*
COCCn1c(CNc2ccc(F)cc2)nnc1SCC(=O)Nc1ccc(OC)cc1OC,0.3,1.1,1.1,-10.3,-0.7,-10.2
Cc1nc(-c2ccccc2)sc1-c1nc(-c2cccs2)ncc1S(=O)(=O)c1ccccc1,9.0,0.4,0.8,62.2*,10.4,17.2
COC(=O)c1ccccc1NC1CC(=O)N(c2c(C)cccc2C)C1=O (configuration not stated),-3.2,0.2,0.7,77.7*,4.4,33.9
CC1NC2(C(=O)N(Cc3ccccc3)c3ccccc32)C2C(=O)N(c3ccccc3)C(=O)C12 (configuration not stated),-2.2,1,0.8,0.1,5.3,16.5
CN(C)c1nc(N)nc(CSc2nnnn2-c2ccc(F)cc2)n1,-4.2,0.6,0.2,35.8,8.3,76.5*
Cc1nc2ccccc2c(=O)n1/N=C/c1cccnc1,8.6,0.8,0.8,23.0,15.9,23.3
Cc1ccc(S(=O)(=O)c2c(C)cc(C)nc2Oc2cccc(C(F)(F)F)c2)cc1,2.3,0.5,0.4,46.5,13.5,59.0*
NC(=O)c1cnn(Cc2ccc(Cl)cc2)c1N,3.8,1,1,3.4,-2.6,-4.7
O=C(CSc1nnc(-c2ccc(Cl)s2)o1)N1CCOCC1,.,1.1,1,-9.6,.,-4.2
COc1cc(/C=C2/C(=N)N3C=CSC3=NC2=O)ccc1OCCCOc1cc(C)ccc1C,19.5,0.7,0.8,32.8,-5.8,21.1
COc1ccc(-c2nc(CNS(=O)(=O)c3cc(OC)ccc3OC)cs2)cc1,3.4,0.3,0.3,72.3*,15.8,70.5*
O=C(CCCn1c(=S)[nH]c2cc3c(cc2c1=O)OCO3)N1CCN(c2ncccn2)CC1,10.4,0.5,1,50.3*,43.1*,1.7
CCN(CC)S(=O)(=O)c1ccc(NC(=O)C(OC)c2ccccc2)cc1 (configuration not stated),0.8,0.4,0.9,55.0*,9.0,6.9
O=C(Nc1ccc(N2CCCCC2)cc1)c1cccnc1,6.0,0.3,0.7,67.8*,0.1,31.5
Cn1nc(C(F)(F)F)c(C(=O)Nc2ccc(F)cc2F)c1Sc1ccc(Cl)cc1,13.8,0.8,0.4,24.3,-5.0,61.2*
